In PubChem BioAssay (NCATS):
Where “and” joins values, the source holds several entries; their conditions need not be identical. Equal entries are not always repeated. Inconclusive results are not listed. Calls of active or inactive are those of the source. Unless noted, the call rests on the fitted dose curve.

Legend:
[1] = qHTS assay for small molecule activators of the p53 signaling pathway (AID 651743; active means well fitted activation curve with a large enough effect in the signal ratio, not every such curve was filed as active; the % refers to the signal ratio; further: % of control where 0% means no effect); conditions: HCT-116 p53RE-bla, beta-lactamase FRET ratio, 16 h; activation: hits give high values
How it was run: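 Agonist-mode quantitative HTS in HCT-116 cells carrying a p53-response-element beta-lactamase reporter; 16 h compound treatment at 37 C, then FRET substrate loading for 2 h at room temperature and fluorescence read.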

[2] = qHTS assay for small molecule activators of the nuclear factor-kappa B (NF-kB) signaling pathway (AID 651749; active means well fitted activation curve with a large enough effect in the signal ratio; the % refers to the signal ratio; further: % of control where 0% means no effect); conditions: NF-kB-bla ME-180 cells, beta-lactamase FRET ratio, 16 h; hits give high values
How it was run: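 Human ME-180 cervical cells with an NF-kB-bla construct; compounds added via 23 nL pin transfer, DMSO as vehicle; incubation 16 hr. Reporter activity measured by FRET disruption.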

[3] = target: Tumor necrosis factor (Homo sapiens) (UniProt P01375); experiment: qHTS assay to identify small molecules that stimulate Tumor Necrosis Factor-alpha (TNF-alpha) secretion (AID 651757; active means well fitted curve in the direction sought with a large enough effect in the signal ratio; the % refers to the signal ratio; further: 0% is about no effect); conditions: Human cells, HTRF 665/615 ratio; series mostly up to 92.2 µM
Tumor necrosis factor (Homo sapiens), sequence (P01375 whole entry, looked up): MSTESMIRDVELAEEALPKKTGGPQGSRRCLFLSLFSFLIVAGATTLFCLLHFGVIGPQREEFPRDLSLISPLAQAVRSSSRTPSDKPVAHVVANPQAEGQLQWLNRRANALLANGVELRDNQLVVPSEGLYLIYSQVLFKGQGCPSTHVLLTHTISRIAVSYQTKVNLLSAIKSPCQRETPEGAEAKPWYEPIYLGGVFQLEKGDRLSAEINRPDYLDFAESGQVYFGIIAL
How it was run: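 Human monocytic THP-1 cells are plated, treated with compound and held at 37 C for 17 hrs. Labeled anti-TNF-alpha antibody mixture is then added; after 3 hr at room temperature, TR-FRET signal reports secreted TNF-alpha.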

[4] = qHTS assay to identify small molecules that stimulate interleukin-8 (IL-8) secretion (AID 651758; active means well fitted activation curve with a large enough effect in the signal ratio; the % refers to the signal ratio; further: 0% is about no effect); conditions: HTRF ratio (665/615); series mostly up to 92.2 µM
How it was run: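 Quantitative HTS in THP-1 monocytic cells at 2000 cells per well, with 16 hrs compound incubation at 37 C. IL-8 in the medium was then quantified by HTRF immunoassay, read after 1-3 hrs at room temperature.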

[5] = qHTS assay for small molecule agonists of the antioxidant response element (ARE) signaling pathway (AID 651741; active means well fitted activation curve with a large enough effect in the signal ratio; the % refers to the signal ratio; further: % of control where 0% means no effect); conditions: HepG2 ARE-bla reporter, beta-lactamase FRET ratio, 16 h; series mostly up to 96 µM
How it was run: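 Reporter: beta-lactamase under ARE, stably in HepG2. Exposure: 16 h, 37 C, compounds delivered in DMSO by pin tool after 5 h cell preincubation. Readout: FRET substrate fluorescence after 2 h at RT.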

[6] = qHTS assay for small molecule disruptors of the mitochondrial membrane potential - 1 hr assay (AID 651754); conditions: series mostly up to 92.2 µM; further: on the % scale 0 is the no-effect control and ±100 the full control effect; nearly all actives have a fitted effect of over 35% in size
How it was run: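 Loss of mitochondrial potential shifts the cationic dye from red mitochondrial aggregates to green cytoplasmic monomers. Cells (HepG2) are treated with compound for 1 hr before a 30 min dye incubation at 37C.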

[7] = qHTS assay for small molecule disruptors of the mitochondrial membrane potential - 5 hr assay (AID 651755); conditions: JC-1-type ratio dye; series mostly up to 92.2 µM; further: on the % scale 0 is the no-effect control and ±100 the full control effect; nearly all actives have a fitted effect of over 40% in size
How it was run: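 Seed HepG2 overnight, add compound, incubate 5 hr at 37C and 5% CO2, stain 30 min with Mito-MPS, then measure monomer (490/535 nm) and aggregate (540/590 nm) fluorescence.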

c1cc2ccc3cccc4ccc(c1)c2c34
inactive: activation [1] 4.51% and 2.05% | activation [2] -0.548% and 0.897% | outcome [3] | outcome [4]

CCOCCOC(C)=O
inactive: Potency [5] | activation [1] -0.566% | outcome [3]

Nc1ccc([N+](=O)[O-])cc1
inactive: activation [1] 0.0042% | activation [2] -0.186% | outcome [3] | outcome [4]

O=[N+]([O-])c1c(Cl)c(Cl)cc(Cl)c1Cl
inactive: activation [1] -1.29% | activation [2] -0.885% | Potency [6] | Potency [7] | outcome [3] | outcome [4]
